Bcl-W Bim block – human Bim-Bcl-W interaction inhibition | bead-based flow cytometry, Bim peptide-Bcl-W binding | inhibition, % at 10 µM | hit rate 0.02% among 190,000;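 note: higher means less fluorescent Bim peptide bound to Bcl-W beads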
Bcl-2 Bim block – human Bim-Bcl-2 interaction inhibition | P10415 | Bead-based flow cytometry, Bim peptide-Bcl-2 binding | inhibition, % at 10 µM | hit rate 0.06% among 190,000 | AID 950; in the data active = inhibition above about 40%
Bcl-XL Bim block – human Bim-Bcl-XL interaction inhibition | Q07817 | hit rate 0.04% among 190,000 | inhibition, % at 10 µM | AID 1007 | Bim peptide-Bcl-XL binding, bead flow cytometry, fluorescence
Target sequence (Q07817 whole entry, looked up): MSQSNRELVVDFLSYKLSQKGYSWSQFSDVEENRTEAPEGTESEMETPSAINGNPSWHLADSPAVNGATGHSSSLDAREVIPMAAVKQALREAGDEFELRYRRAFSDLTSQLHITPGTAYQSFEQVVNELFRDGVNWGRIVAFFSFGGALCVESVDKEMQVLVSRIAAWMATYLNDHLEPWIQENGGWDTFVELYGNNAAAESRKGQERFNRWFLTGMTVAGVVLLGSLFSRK
Bim-Bcl-B – disrupts Bim peptide binding to human Bcl-B; AID 951; bead-based flow cytometry; hit rate 0.073% among 190,000; inhibition, % at 10 µM; Q9HD36
Bfl-1 Bim block – disrupts Bim binding to human Bfl-1; Q16548; Bead-based flow cytometry, Bim-Bfl-1 binding inhibition; inhibition, % at 10 µM; hit rate 0.12% among 190,000; AID 1008
Target sequence (Q16548 whole entry, looked up): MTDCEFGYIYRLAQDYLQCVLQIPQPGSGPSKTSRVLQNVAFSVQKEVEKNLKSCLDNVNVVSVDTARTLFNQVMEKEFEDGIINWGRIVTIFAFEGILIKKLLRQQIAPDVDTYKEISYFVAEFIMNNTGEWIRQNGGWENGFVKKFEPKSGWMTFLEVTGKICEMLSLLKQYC
Large screens that a line does not name were inactive. Rows were chosen to be rich in hits. Some 0.2% of all compounds tested hit in one or more screens of this group. Cut-off read from the data, not from the text of the source, unless noted: active = inhibition above about 40%.

Cc1c(N=C2C=C(Br)C(=O)C(Br)=C2)c(=O)n(-c2ccccc2)n1C	none
COc1ccccc1NC(=O)CSc1nnc(CCNC(=O)c2ccc(C)cc2)n1C	none
COc1cccc2c1C(=O)c1c(O)c3c(c(O)c1C2=O)C[C@@](O)(C(=O)CO)C[C@@H]3O[C@H]1C[C@H](N)[C@H](O)[C@H](C)O1	Bcl-W Bim block 59.0, Bcl-2 Bim block 54.0, Bcl-XL Bim block 57.0, Bim-Bcl-B 86.0, Bfl-1 Bim block 60.0
CCN(C(=O)COc1cc(=O)n(CC)c2ccccc12)c1cccc(Cl)c1	none
O=C(OCc1cnc(Cl)s1)c1cccc(Cl)c1Cl	Bcl-2 Bim block 76.0, Bim-Bcl-B 70.0, Bfl-1 Bim block 51.0
CCOc1ccc(/C=C2\SC(=S)NC2=O)cc1OC	none
Fc1ccc(C2=Nc3cccc4cccc(c34)N2)cc1	Bfl-1 Bim block 49.0
CN(C)S(=O)(=O)c1cccc(C(=O)OCC(=O)c2ccc3c(c2)NC(=O)CO3)c1	Bim-Bcl-B 43
CCOC(=O)CCCNC(=O)c1cncc(O)c1	Bcl-2 Bim block 72, Bim-Bcl-B 68, Bfl-1 Bim block 46
COc1ccc(C(=O)NC(=S)N2CCNC(=O)C2)cc1Br	Bcl-2 Bim block 79, Bim-Bcl-B 70, Bfl-1 Bim block 71
C=CCn1c(C)c(C(C)=O)c(N2CCOCC2)nc1=S	Bfl-1 Bim block 48
COCCSc1nnc(NC(=O)C2CC(=O)N(c3ccccc3)C2)s1 (stereo not given)	none
COc1ccc2c(c1O)-c1ccccc1CCN(C)C2	none
COc1cc2c(cc1OC)C(C(=O)N1CCCCC1)C(c1ccccc1F)N(C)C2=O (stereo not given)	none
CN1CCN(C2=C(Cl)C(=O)C(c3cnc(N4CCCCC4)s3)=C(Cl)C2=O)CC1	Bcl-2 Bim block 44, Bim-Bcl-B 58, Bfl-1 Bim block 54
Cc1cccc(NC(=S)N2CCn3cccc3C2c2cccnc2)c1 (stereo not given)	Bim-Bcl-B 41.0
O=C(Cc1ccccc1Cl)Nc1cccnc1	none
O=C(NC(=S)NNS(=O)(=O)c1ccc(Cl)cc1)c1cccnc1	none
Cc1ccc(OCc2nnc(NC(=O)c3ccco3)s2)cc1	none
O=C(c1ccc(S(=O)(=O)N2CCOCC2)cc1)N1CCOCC1	none
Cc1ccc(NC(=O)CC2C(=O)N(Cc3ccccc3)C(=S)N2NC(=O)c2ccccc2)c(C)c1 (stereo not given)	none
O=C(NCCc1ccccc1)c1ccc2nc(-c3ccco3)c(-c3ccco3)nc2c1	Bfl-1 Bim block 45
CCc1ccccc1Nc1nc(N)nc(CSCC(=O)Nc2ccc(C)c(C)c2)n1	none
Cc1nn(-c2ccccn2)c2c1C(=O)C(Br)CC2 (stereo not given)	Bfl-1 Bim block 59
CC1(C(=O)N(CC(=O)NC2CCCC2)Cc2ccco2)CC(=O)N=C2C=CC=CN21 (stereo not given)	Bcl-2 Bim block 88 (no result: Bim-Bcl-B, Bfl-1 Bim block)
CC(=O)c1ccc(-n2nncc2C(C)(C)C)cc1	none
O=C(c1ccccc1)c1ccc2nc(-c3ccco3)c(-c3ccco3)nc2c1	Bfl-1 Bim block 47
O=C(NCCO)c1ccc2nc(-c3ccco3)c(-c3ccco3)nc2c1	Bfl-1 Bim block 54
O=C(CNC(=O)c1ccco1)NCC(=O)OCc1ccccc1Br	Bcl-2 Bim block 89.0 (no result: Bim-Bcl-B, Bfl-1 Bim block)
COc1cc(C2Nc3cccc4cccc(c34)N2)cc(OC)c1O	Bcl-W Bim block 42.0, Bfl-1 Bim block 57.0
CCCOc1ccc(C2C(C(=O)/C=C/c3ccco3)=C(O)C(=O)N2CCN2CCOCC2)cc1OC (stereo not given)	none
COc1ccc(OC)c(NC(=O)C(=O)NCCC2=CCCCC2)c1	none
C=CCN1C(=O)CS/C1=N\N=C\c1cccc([N+](=O)[O-])c1	none
CC(=NCCCn1ccnc1)C1=C(O)c2ccccc2C1=O	Bcl-2 Bim block 87, Bim-Bcl-B 86, Bfl-1 Bim block 63
Nc1ccc(N2CCCCCC2)cc1	Bfl-1 Bim block 43
CCCCNc1c(N)n(CC(C)C)c(=O)[nH]c1=O	none
CCOc1ccc2oc(-c3ccccc3)c(C(=O)N3CCN(C)CC3)c2c1	none
Cc1cnnn1-c1ccc(C(=O)CCl)cc1	Bcl-W Bim block 60, Bfl-1 Bim block 60
COc1ccc(N2CCN(C(=O)c3cc(=O)[nH]c4ccccc34)CC2)cc1	Bcl-2 Bim block 80.0, Bim-Bcl-B 74.0, Bfl-1 Bim block 58.0
COc1cc(N=c2ssnc2Cl)c(OC)cc1Cl	none

Assay outcomes: PubChem, NMMLSC
